Some test systems named below: SK-MEL-2 melanoma; EKVX NSCLC; SN12C renal; UO-31 renal; TK-10 renal; ACHN renal; CAKI-1 renal; A498 renal; MOLT-4 leukemia; RPMI-8226 leukemia; OVCAR-8 ovarian; OVCAR-5 ovarian; OVCAR-4 ovarian; SK-OV-3 ovarian; IGROV1 ovarian; OVCAR-3 ovarian; HS 578T breast; NCI/ADR-RES ovarian; SR leukemia.
What all share (experiment): NCI-60 one-dose screen, 48 h (100 = growth as untreated, 0 = no growth, -100 = all killed)
What all share (details): 10 µM unless noted

About 83,000 compounds went through this panel and 20% of them were active in at least one assay; those are over-represented in the sample as a whole.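 For each line, cells grew in 96-well plates with the test compound present at a single concentration for 48 hours.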 Unmarked numbers belong to inactive results. Active and inactive are the calls of the source. Rule for the calls: active = growth percent below 10; inactive = the rest.

Drawing on PubChem BioAssay (NCI), this text covers growth for 9 molecules.

Consider `O=C(O)c1ccc2c(c1)CCC2`, for which the growth is 95.8% in the assay with SK-MEL-2 melanoma; 117% with EKVX NSCLC; 103% in the assay with SN12C renal; 94.4% in the assay with UO-31 renal; 107% with TK-10 renal; 104% with ACHN renal. Besides, the growth in the assay with CAKI-1 renal is 101%; with A498 renal it was 139%; in the assay on MOLT-4 leukemia it was 91.1%; in the assay with RPMI-8226 leukemia it was 99.8%; in the assay on OVCAR-8 ovarian, 107%; in the assay on OVCAR-5 ovarian it was 105%. In addition, the growth was 107% with OVCAR-4 ovarian; 107% with SK-OV-3 ovarian; 103% in the assay with IGROV1 ovarian; 119% in the assay with OVCAR-3 ovarian; 134% in the assay with HS 578T breast; 111% in the assay with NCI/ADR-RES ovarian.
As to `COc1cc(/C=C/C(=O)c2c(C)nc3ccccc3c2C)ccc1OCCCN1CCN(C(=O)c2ccco2)CC1`, the growth in the assay on SK-MEL-2 melanoma is 59.3%; in the assay with EKVX NSCLC, 81.7%; in the assay on SN12C renal, 92.5%; in the assay with UO-31 renal, 66.7%; in the assay on TK-10 renal, 110%; in the assay on ACHN renal it was 80.6%. The growth is 74.8% with CAKI-1 renal; 59.4% in the assay with A498 renal; 60.6% in the assay with MOLT-4 leukemia; 31.4% in the assay with RPMI-8226 leukemia; 73.5% in the assay on OVCAR-8 ovarian; 25.2% in the assay on OVCAR-4 ovarian. In addition, the growth with SK-OV-3 ovarian was 107%; in the assay on IGROV1 ovarian, 76.6%; with OVCAR-3 ovarian it was 97.9%; with HS 578T breast it was 82.1%; in the assay on NCI/ADR-RES ovarian, 55.6%.
For the molecule `COc1ccccc1CNCCCN1C(=O)c2ccc3c4c(ccc(c24)C1=O)C(=O)N(CCCNCCCCN)C3=O`, the growth in the assay with SK-MEL-2 melanoma was -67.9% (active); with EKVX NSCLC it was 8.85% (active); in the assay with SN12C renal, -39.3% (active); in the assay with UO-31 renal, 11.2%; with TK-10 renal, -1.84% (active); with ACHN renal, 7.77% (active). Moreover, the growth with CAKI-1 renal was 33.7%; in the assay with A498 renal, -52% (active); in the assay with MOLT-4 leukemia, 0.762% (active); in the assay with RPMI-8226 leukemia, -8.59% (active); in the assay with OVCAR-8 ovarian, -7.98% (active); in the assay on OVCAR-5 ovarian, -12.4% (active). The growth with OVCAR-4 ovarian is -84.9% (active); in the assay on SK-OV-3 ovarian, 14.2%; in the assay on IGROV1 ovarian it was 8.53% (active); in the assay with OVCAR-3 ovarian, -1.35% (active); in the assay on HS 578T breast it was -7.25% (active); in the assay with NCI/ADR-RES ovarian, 42.5%.
Take `N=C1C(c2nc(-c3ccc(Br)cc3)cs2)=C(O)CN1Cc1cccnc1`: the growth in the assay on SK-MEL-2 melanoma is 111%; in the assay on EKVX NSCLC, 71.7%; in the assay with SN12C renal, 69.7%; in the assay on UO-31 renal, -6.45% (active); in the assay on TK-10 renal, 60.1%; with ACHN renal, 61.5%. Moreover, the growth in the assay on CAKI-1 renal is 57.1%; with A498 renal, 86.8%; in the assay with MOLT-4 leukemia, 68.5%; in the assay on RPMI-8226 leukemia it was 70.2%; with OVCAR-8 ovarian, 16.3%; in the assay with OVCAR-5 ovarian, 77.1%. The growth in the assay with OVCAR-4 ovarian is 37.2%; in the assay with SK-OV-3 ovarian it was 40.4%; with OVCAR-3 ovarian, 101%; with HS 578T breast, 23%; in the assay on NCI/ADR-RES ovarian, 70.1%.
As for `Cc1ccc(Nc2nc(N)nc(CSCC(=O)NN)n2)cc1`, the growth in the assay with SK-MEL-2 melanoma is 109%; in the assay on EKVX NSCLC it was 102%; in the assay on SN12C renal, 94.6%; with UO-31 renal it was 88.2%; in the assay on TK-10 renal it was 115%; in the assay with ACHN renal it was 101%. Moreover, the growth is 89.8% in the assay with CAKI-1 renal; 77.7% in the assay with A498 renal; 101% with RPMI-8226 leukemia; 103% in the assay on OVCAR-8 ovarian; 103% with OVCAR-5 ovarian; 93.7% in the assay with OVCAR-4 ovarian. In addition, the growth in the assay on SK-OV-3 ovarian was 101%; in the assay with IGROV1 ovarian, 99.5%; in the assay on OVCAR-3 ovarian it was 105%; in the assay on HS 578T breast, 90.9%; in the assay with NCI/ADR-RES ovarian it was 104%.
Consider `CC(=O)OC1CCC2(C)C(=CC3C4CCC(=O)C4(C)CCC32)C1` (stereo unspecified), for which the growth with SK-MEL-2 melanoma was 93%; with EKVX NSCLC, 109%; with SN12C renal, 96.4%; with UO-31 renal, 96.2%; with TK-10 renal it was 108%; in the assay with ACHN renal, 101%. Moreover, the growth in the assay on CAKI-1 renal was 101%; in the assay on A498 renal it was 154%; in the assay with MOLT-4 leukemia, 103%; in the assay on RPMI-8226 leukemia, 89.3%; with OVCAR-8 ovarian, 97.3%; in the assay with OVCAR-5 ovarian, 100%. In addition, the growth is 103% with OVCAR-4 ovarian; 105% in the assay with SK-OV-3 ovarian; 105% in the assay with IGROV1 ovarian; 109% in the assay with OVCAR-3 ovarian; 119% with HS 578T breast; 104% in the assay with NCI/ADR-RES ovarian.
As to `O=C(O)CN1C(=O)CCC1=O`, the growth was 118% with SK-MEL-2 melanoma; 95.4% in the assay on EKVX NSCLC; 102% in the assay on SN12C renal; 102% in the assay on UO-31 renal; 107% in the assay with TK-10 renal; 96% in the assay on ACHN renal. The growth in the assay with CAKI-1 renal is 102%; with A498 renal it was 97.4%; in the assay with MOLT-4 leukemia, 114%; in the assay with SR leukemia, 112%; with OVCAR-8 ovarian, 99.4%; with OVCAR-5 ovarian, 101%. Also, the growth in the assay on SK-OV-3 ovarian was 104%; in the assay with IGROV1 ovarian it was 118%; in the assay with OVCAR-3 ovarian it was 115%; with HS 578T breast, 115%; in the assay with NCI/ADR-RES ovarian it was 112%.
Turning to `Cc1c2c(c(C)c3c1oc1cc(O)ccc13)C(=O)N(CCN1CCCCC1)C2=O`, the growth was 105% in the assay on SK-MEL-2 melanoma; 101% in the assay with EKVX NSCLC; 85.9% in the assay on SN12C renal; 74.9% in the assay on UO-31 renal; 96.7% with TK-10 renal; 84.3% in the assay on ACHN renal. Further, the growth with CAKI-1 renal is 76.3%; in the assay with A498 renal, 106%; in the assay with MOLT-4 leukemia, 80.4%; in the assay on RPMI-8226 leukemia it was 74.6%; in the assay with OVCAR-8 ovarian, 64.2%; with OVCAR-5 ovarian it was 114%. Also, the growth in the assay with OVCAR-4 ovarian was 94.1%; in the assay on SK-OV-3 ovarian it was 105%; in the assay on IGROV1 ovarian, 82.8%; in the assay on HS 578T breast, 89.8%; with NCI/ADR-RES ovarian, 81.7%.
For the molecule `COc1cc2c(cc1-c1c(C)noc1C)ncc1nc(C3CCCCC3)n(C3CCC(OC(F)F)CC3)c12` (stereo unspecified), the growth in the assay on SK-MEL-2 melanoma is 6.6% (active); with EKVX NSCLC, 41.1%; with SN12C renal, 52.7%; with UO-31 renal, 8.28% (active); in the assay on TK-10 renal, 24.1%; in the assay on ACHN renal, 37.4%. In addition, the growth with CAKI-1 renal was 42.7%; in the assay on A498 renal, 28.3%; in the assay with MOLT-4 leukemia, 18.4%; with OVCAR-8 ovarian it was 40.5%; in the assay with OVCAR-5 ovarian, 63.5%; with OVCAR-4 ovarian, 40.3%. In addition, the growth is -2.64% (active) in the assay with SK-OV-3 ovarian; 50.9% in the assay on IGROV1 ovarian; 27.8% with OVCAR-3 ovarian; 52.2% in the assay with HS 578T breast; 30% in the assay on NCI/ADR-RES ovarian.
